From PubChem BioAssay
Pyk2 oligo antag: Pyk2 (human) oligomerization antagonism; AID 1347419; 99,000 tested, 0.83% active; Q293 cells, Pyk2 FERM NanoBiT luminescence; active compounds read low; z-score (the deposit names both 25 µM and 10 µM);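 active = Z-score of -3 or lower, scaled per plate to the spread of control and sample wells; inactive = z-score above -3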;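 also: negative z-score means lost luminescence so less FERM oligomerization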
Target sequence (Q14289 whole entry, looked up): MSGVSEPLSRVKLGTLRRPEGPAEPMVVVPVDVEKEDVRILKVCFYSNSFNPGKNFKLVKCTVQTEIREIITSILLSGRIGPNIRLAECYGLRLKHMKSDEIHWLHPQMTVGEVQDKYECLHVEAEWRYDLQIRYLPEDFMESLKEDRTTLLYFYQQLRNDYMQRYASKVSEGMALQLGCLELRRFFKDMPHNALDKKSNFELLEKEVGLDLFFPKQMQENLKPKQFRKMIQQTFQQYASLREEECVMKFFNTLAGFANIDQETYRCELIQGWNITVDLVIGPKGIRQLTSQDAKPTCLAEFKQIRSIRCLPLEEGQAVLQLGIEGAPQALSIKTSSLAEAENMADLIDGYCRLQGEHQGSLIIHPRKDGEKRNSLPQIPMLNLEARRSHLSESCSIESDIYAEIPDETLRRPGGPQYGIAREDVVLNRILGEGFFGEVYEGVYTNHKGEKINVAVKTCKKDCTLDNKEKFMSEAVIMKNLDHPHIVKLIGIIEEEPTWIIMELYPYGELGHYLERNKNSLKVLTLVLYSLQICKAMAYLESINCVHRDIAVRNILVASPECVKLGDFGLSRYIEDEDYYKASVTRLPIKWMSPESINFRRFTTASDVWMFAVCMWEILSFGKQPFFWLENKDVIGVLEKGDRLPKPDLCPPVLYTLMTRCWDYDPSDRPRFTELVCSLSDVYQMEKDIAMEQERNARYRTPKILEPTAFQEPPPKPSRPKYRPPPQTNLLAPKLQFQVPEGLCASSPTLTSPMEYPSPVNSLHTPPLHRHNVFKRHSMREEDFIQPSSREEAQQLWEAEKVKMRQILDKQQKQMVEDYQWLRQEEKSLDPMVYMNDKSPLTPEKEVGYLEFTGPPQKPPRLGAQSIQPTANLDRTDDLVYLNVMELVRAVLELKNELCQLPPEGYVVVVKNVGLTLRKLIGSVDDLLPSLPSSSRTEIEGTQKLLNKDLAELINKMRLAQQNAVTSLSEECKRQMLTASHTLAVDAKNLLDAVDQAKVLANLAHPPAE
CYP2C9 inhib: inhibitors of human CYP2C9; inhibition, % at 5 µM; AID 777; 96,000 tested, 20% active; CYP2C9 Supersomes, luciferin-H conversion, luminescence;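 active = blocking of liver enzyme CYP2C9 beyond about 50% at 5 µM, limit read from the data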
Cav3 T inh: blocks human Cav3.2 T-type calcium channel; O95180; Cav3.2-expressing cells, Fluo-4 calcium fluorescence FDSS; active compounds read low; B-score at 10 µM; 100,000 tested, 4% active; AID 449739;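 active = single-dose well whose peak fluorescence ratio is a statistical outlier from its plate by either plate-standardised score or position-corrected B-score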
CYP2C19 activ: cytochrome P450 2C19 (human) activation; P33261; recombinant CYP2C19, luciferin-H EGE luminescence; active compounds read high; 0 = fully inhibited enzyme, 1 = untreated enzyme; activation factor at 5 µM; 96,000 tested, under 10 active;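 active = activation factor of at least 2 at 5 µM in the primary screen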
CYP2C19 inhib: blocks human cytochrome P450 2C19 | P33261 | CYP2C19 Supersomes, luciferin-H EGE luminescence, 30 min | inhibition, % at 5 µM | 96,000 tested, 21% active | AID 778;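 active = CYP2C19 inhibition above a set limit at 5 µM in the primary screen, cut at about 50% in these data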
CYP2C9 activ: CYP2C9 (human) activation; P11712; recombinant CYP2C9, luciferin-H conversion, luminescence; active compounds read high; factor 1 = untreated enzyme, 0 = blocked; activation factor at 5 µM; 96,000 tested, 1.4% active; AID 1024;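 active = activation factor of 2 or more for CYP2C9 at a 5 µM dose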
Each line names hits and unclear results; the compound was inactive in the other large screens. A selection: hits, their analogues and other compounds. The true share with any hit is near 27%.

COc1cccc(-c2cc(C(=O)Nn3cnnc3)c3ccccc3n2)c1	CYP2C9 inhib 97, CYP2C19 inhib 77
Cc1cc(NC(=O)C2CCN(S(=O)(=O)c3cnc[nH]3)CC2)ccc1Br	CYP2C9 inhib 79
CC(C)CN(Cc1c(O)ccc2c3c(c(=O)oc12)CCC3)CC(C)C	none
CCCCN(C(=N)N1CCCCC1)c1nc(C)c([N+](=O)[O-])c(=O)[nH]1	none (no result: CYP2C9 inhib, Cav3 T inh, CYP2C19 activ, CYP2C19 inhib, CYP2C9 activ)
O=C(Nc1nn[nH]n1)C12CC3CC(CC(C3)C1)C2	none
CCOC(=O)c1cccc(NC(=O)C2CCN(S(=O)(=O)c3cnc[nH]3)CC2)c1	CYP2C9 inhib 100, CYP2C19 inhib 99 (no result: Pyk2 oligo antag)
COc1ccc(S(=O)(=O)n2cnc3cc(C)c(C)cc32)cc1C	none
Cc1ccccc1NC(=S)NC(NC(=O)N(C)C)C(Cl)(Cl)Cl (stereo not drawn)	none
O=C(CSc1nc(-c2ccco2)cc(C(F)(F)F)n1)NC1CCCCCCC1	none (no result: CYP2C9 inhib, CYP2C19 activ, CYP2C19 inhib, CYP2C9 activ)
COCC(=O)Nc1cc(C(=O)Nc2cccc(C)c2C)ccc1Cl	CYP2C9 inhib 58
Cc1cccc(C)c1NC(=O)C(c1cccs1)N(Cc1ccco1)C(=O)Cn1nnc2ccccc21 (stereo not drawn)	none
CCOC(=O)C1=NNC(C(=O)c2ccc(OC)cc2)C1c1ccccc1 (stereo not drawn)	CYP2C9 inhib 52.2
Cc1ccc(S(=O)(=O)N2CCOCC2)cc1C(=O)NCCCn1ccnc1	CYP2C9 inhib 76, CYP2C19 inhib 65 (no result: Cav3 T inh)
COc1ccc(NC(=S)NC(NC(=O)/C=C/c2ccccc2)C(Cl)(Cl)Cl)cc1 (stereo not drawn)	CYP2C9 inhib 80
CCOC(=O)Cn1cc(C(=O)c2cccs2)c2ccccc21	CYP2C9 inhib 94, CYP2C19 inhib 97
CN(C)S(=O)(=O)c1ccc(C(=O)Nc2ccnn2C2CCCCC2)cc1	CYP2C9 inhib 62.8
CCOC(=O)c1cnc2c(ccc3ccccc32)c1NCCO	none (no result: CYP2C9 inhib, CYP2C19 activ, CYP2C19 inhib, CYP2C9 activ)
CN(C)CCSc1nc(N)c2c3c(sc2n1)CN(C)CC3	none
COC(=O)c1ccc(C2C(C(=O)Nc3ccc(C)cc3C)=C(C)Nc3ncnn32)cc1 (stereo not drawn)	CYP2C19 inhib 62 (no result: Pyk2 oligo antag)
C/C=C(/C)C(=O)Nc1cccc(C2=NOC3(C2)C[C@@H](C(N)=O)N(C(=O)CCCCC)C3)c1 (stereo partly drawn)	none (no result: Pyk2 oligo antag, CYP2C9 inhib, CYP2C19 activ, CYP2C19 inhib, CYP2C9 activ)
COc1ccc(C(=O)CSc2nnc(CNC(=O)c3ccc(OC)c(OC)c3)n2C)cc1	none
CC(=O)OCC(CCn1cnc2cnc(N)nc21)COC(C)=O	none (no result: Pyk2 oligo antag, CYP2C9 inhib, CYP2C19 activ, CYP2C19 inhib, CYP2C9 activ)
CC(=O)Nc1nc(CC(=O)c2ccccc2)cs1	CYP2C19 inhib 65 (no result: Pyk2 oligo antag)
NC(=O)C(c1ccc(Cl)cc1Cl)c1ncc(C(F)(F)F)cc1Cl (stereo not drawn)	CYP2C19 inhib 88
Cc1ccc(N2CSC3=C(C#N)C(c4cccs4)CC(=O)N3C2)cc1 (stereo not drawn)	CYP2C9 inhib 86 (no result: Pyk2 oligo antag)
O=C(CCCn1c(=S)[nH]c2ccc(Br)cc2c1=O)N1CCN(c2ccccn2)CC1	CYP2C9 inhib 55.3, CYP2C19 inhib 70.0
O=C(COc1ccccc1)N1CCN(S(=O)(=O)c2ccc(Cl)cc2)CC1	none
CC(=O)CCCCn1cnc2c1c(=O)n(C)c(=O)n2C	none (no result: Pyk2 oligo antag, CYP2C9 inhib, CYP2C19 activ, CYP2C19 inhib, CYP2C9 activ)
CC(OC(=O)c1cc(=O)[nH]c2ccccc12)c1ccccc1 (stereo not drawn)	Pyk2 oligo antag -4, CYP2C9 inhib 54
Cc1ccc(N(CC(=O)Nc2cc(Cl)ccc2Oc2ccccc2)S(C)(=O)=O)c(C)c1	CYP2C19 inhib 61
CCOc1ccc2nc3c(cc2c1)CN(CCOC)C(=NC)S3	none (no result: CYP2C9 inhib, CYP2C19 activ, CYP2C19 inhib, CYP2C9 activ)
COc1cccc(-n2c(SCC(=O)NC3CCCC3)nnc2-c2ccco2)c1	none (no result: CYP2C9 inhib, CYP2C19 activ, CYP2C19 inhib, CYP2C9 activ)
CCOC(=O)C1=C(C)NC(C)=C(C(=O)OCC)C1c1sccc1C	Pyk2 oligo antag -3.33, CYP2C9 inhib 90.3, CYP2C19 inhib 56.1
N#C[C@H]1C2OC2c2ccccc2N1C(=O)c1ccccc1 (stereo partly drawn)	none (no result: Pyk2 oligo antag, CYP2C9 inhib, CYP2C19 activ, CYP2C19 inhib, CYP2C9 activ)
O=C(NCCc1ccc(Cl)cc1)C1CCN(C(=O)c2sccc2-n2cccc2)CC1	CYP2C9 inhib 52.2
CSCCC1NC2(C(=O)Nc3c2ccc(Cl)c3C)[C@@H]2C(=O)N(C3CCCC3)C(=O)[C@H]12 (stereo partly drawn)	CYP2C9 inhib 91.4, CYP2C19 inhib 91.0
Cc1nc2ccccc2c(=O)n1N	CYP2C9 inhib 97.2, CYP2C19 inhib 76.6
N#Cc1nc(Cc2ccccc2)oc1NCc1ccccc1Cl	CYP2C9 inhib 56, CYP2C19 inhib 63 (no result: Cav3 T inh)
FC(F)(F)c1cnc(Oc2ccc(-c3nnco3)cc2)c(Cl)c1	none
O=C(CCCN1C(=O)c2ccccc2C1=O)OC1CSCC1NC(=O)c1ccccc1 (stereo not drawn)	CYP2C19 inhib 70.4
CC(=O)Nc1ccc2oc(-c3ccccc3Br)nc2c1	CYP2C9 inhib 72.6 (no result: Pyk2 oligo antag, Cav3 T inh)
Cc1nc(CS(=O)(=O)c2ccccc2)cc(Sc2ccccc2Cl)n1	none (no result: Cav3 T inh)
COc1ccccc1OCC(=O)N1CCN(c2ccccc2OC)CC1	none
Fc1ccc(-n2nnc(-c3ncc[nH]3)n2)cc1	none (no result: Pyk2 oligo antag, CYP2C9 inhib, CYP2C19 activ, CYP2C19 inhib, CYP2C9 activ)
Cc1ccccc1NC(=S)NC(NC(=O)C(C)(C)C)C(Cl)(Cl)Cl (stereo not drawn)	CYP2C9 inhib 97
COCCNC(=O)Cn1nc(C(F)(F)F)c(Br)c1C	CYP2C9 inhib 52.2
Cc1cc(NC(=O)CN2CCN(c3ccc(O)cc3)CC2)no1	none
CC(NCc1ccco1)C(=O)N1CCc2ccccc2C1 (stereo not drawn)	none
CCN(CC)CCCn1c(C)cc2c(c1=O)C(c1ccc(OC)c(OC)c1OC)C(C#N)=C(N)O2 (stereo not drawn)	none (no result: CYP2C9 inhib, CYP2C19 activ, CYP2C19 inhib, CYP2C9 activ)
O=C(Nc1ccc(Cl)cc1)OCCn1nnnc1C(c1ccccc1)N1CCOCC1 (stereo not drawn)	CYP2C9 inhib 64.6
COc1cccc(C2C(C(C)=O)=C(O)C(=O)N2CCc2c[nH]c3ccccc23)c1 (stereo not drawn)	CYP2C9 inhib 70.2
CCCC[C@@H]1CCCO[C@@](C(=O)NCc2ccc(C)o2)(C(F)(F)F)C1	none (no result: Pyk2 oligo antag, CYP2C9 inhib, CYP2C19 activ, CYP2C19 inhib, CYP2C9 activ)
Cc1cc(=O)oc2cc(OCC3CC(c4ccc(Cl)cc4)=NO3)ccc12 (stereo not drawn)	CYP2C19 inhib 51
CCn1c(SC(C)C)nnc1-c1cc(-c2ccccc2)sc1N	Cav3 T inh -3.7 (no result: CYP2C9 inhib, CYP2C19 activ, CYP2C19 inhib, CYP2C9 activ)
Cn1c(=O)oc2cc(S(=O)(=O)N3CCC4(CC3)OCCO4)ccc21	CYP2C19 inhib 75.3
c1ccc(CCCc2nc(-c3ccccn3)no2)cc1	CYP2C19 inhib 65.2
Cc1ccnc(Sc2ccc([N+](=O)[O-])cc2[N+](=O)[O-])n1	CYP2C19 inhib 77
Clc1ccc(/C=N/NC(=Nc2ccccc2)c2ccccn2)c(Cl)c1	none (no result: Cav3 T inh)
COc1ccc(CNC(=O)C2CCC(CNS(=O)(=O)c3cccc4nsnc34)CC2)cc1 (stereo not drawn)	none (no result: Pyk2 oligo antag)
N#Cc1cnn(-c2nc(SCc3ccccc3)nc3sc4c(c23)CCCC4)c1N	Cav3 T inh -4.99
COc1ccc(-c2cc(C(F)(F)F)nc(SCC(=O)Nc3sc4c(c3C#N)CCC4)n2)cc1	CYP2C9 inhib 68
O=C(CCl)Nc1cccc(-c2cnc3ccccc3n2)c1	CYP2C19 inhib 80
O=C(Nc1ccc(-c2nc3ncccc3o2)cc1)c1ccco1	none
CC(C)CN(CC(C)C)S(=O)(=O)c1cc([N+](=O)[O-])ccc1N1CCCCCC1	Cav3 T inh -5.2
